# The whole screen tested about 60,000 compounds, of which about 65 (0.1%) were called active. What follows is part of a selection rich in actives, with near analogues and random picks from the rest. Entries that show only a call come without a potency. A number with no mark means an inactive call. The call rests on the fitted dose curve; in most records, active means well fitted inhibition curve with a large enough effect; inconclusive means small, poorly fitted or top-dose-only effect; inactive means no such curve, though single readings can be large or run the other way.
# Biological target: Ubiquitin carboxyl-terminal hydrolase 2 (Homo sapiens) (UniProt O75604)
# Sequence (O75604 whole entry, looked up): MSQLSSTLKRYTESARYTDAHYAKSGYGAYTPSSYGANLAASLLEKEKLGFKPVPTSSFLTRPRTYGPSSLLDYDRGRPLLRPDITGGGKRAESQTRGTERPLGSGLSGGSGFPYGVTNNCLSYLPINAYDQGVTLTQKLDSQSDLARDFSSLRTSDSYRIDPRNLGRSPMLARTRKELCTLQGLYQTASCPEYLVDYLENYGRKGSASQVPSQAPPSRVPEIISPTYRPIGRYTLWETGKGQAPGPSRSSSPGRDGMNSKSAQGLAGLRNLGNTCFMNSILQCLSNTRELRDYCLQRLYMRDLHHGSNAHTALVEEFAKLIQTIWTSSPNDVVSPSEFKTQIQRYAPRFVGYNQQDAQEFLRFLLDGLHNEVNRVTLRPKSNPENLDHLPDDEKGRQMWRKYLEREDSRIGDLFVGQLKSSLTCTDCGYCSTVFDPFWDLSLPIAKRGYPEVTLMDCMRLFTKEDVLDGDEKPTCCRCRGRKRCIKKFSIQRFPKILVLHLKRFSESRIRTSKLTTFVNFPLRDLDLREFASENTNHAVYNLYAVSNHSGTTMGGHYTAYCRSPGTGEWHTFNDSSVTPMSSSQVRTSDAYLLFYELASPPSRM
# Assay: qHTS Assay for Inhibitors of Ubiquitin-specific Protease USP2a; further: nearly all actives have a fitted effect of over 60% in size
# Details: USP2a enzymatic assay; Potency: qHTS inhibition; series mostly up to 38.3 µM
# In short: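 USP2 core (20 nM final) was preincubated with compound for 30 min at RT in 20 mM Tris-HCl pH 8.0, 2 mM CaCl2, 2 mM beta-mercaptoethanol; Ub-PLA2 (20 nM) plus NBD C6-HPC (20 uM) then added, fluorescence read after 2.5 h.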
# Potency means the concentration at half of the fitted maximal effect.
SMILES,"activity change, negative = inhibition",Potency
Cc1nc2nc(COc3ccccc3)[nH]n2c(=O)c1C,inactive,–
CCN(Cc1ccncc1)C(=O)c1cccc(S(=O)(=O)N2CCOCC2)c1,inactive,–
Oc1cc(O)c2c(c1)OC(c1ccc(O)c(O)c1)C(O)C2 (stereo unspecified),inactive,–
O=c1c2ccccc2oc2nc(C3CCCCC3)n(Cc3ccco3)c(=O)c12,inactive,–
COC(=O)c1cccc(NC(=O)CN2CCC(NC(=O)c3cc(OC)c(OC)c(OC)c3)CC2)c1,inactive,–
CC1(C)C(=O)Nc2ccccc2N1C(=O)COC(=O)Cn1cnc2ccccc2c1=O,inactive,–
CCC1=C/C(=C\c2ccc3c(c2)OCO3)C(=O)S1,inactive,–
COC(=O)Nc1ncc(CN2C(=O)c3ccccc3C2=O)s1,inactive,–
CC(=O)OC1CCC2(O)CC1(C)CCC1C2CC1(C)C (stereo unspecified),inactive,–
CC(=O)c1c(N2CCOCC2)nc(=S)n(Cc2ccccc2)c1C,inactive,–
CC(=O)OCC(=O)[C@@]1(O)CCC2C3CCC4=CC(=O)CC[C@]4(C)C3C(=O)C[C@]21C (stereo partly specified),inactive,–
CCOC(=O)C(CCOc1cccc(CC)c1)C(=O)OCC,inactive,–
C=C[C@](C)(O)CCC1C(=C)CCC2[C@@](C)(CO)CCC[C@@]12C (stereo partly specified),inactive,–
CC1(C)OC2CC(=O)OC[C@@]23C1CC(=O)[C@]1(C)C3CC[C@@]2(C)C(c3ccoc3)OC(=O)C3O[C@@]321 (stereo partly specified),inactive,–
CC(=O)N1CCC2(CCCN(Cc3ccc(C#N)cc3)C2)CC1,inactive,–
CN1CC(=O)N=C1N,inactive,–

SMILES,"activity change, negative = inhibition",Potency
Cc1cccc(C(=O)Nc2ccc(CC(=O)O)cc2)c1,inactive,–
COC(=O)COc1ccc(S(=O)(=O)N2CCOCC2)cc1,inactive,–
CCOC(=O)c1ccc(NC(=O)CSc2nnc(COc3ccccc3OC)n2C)cc1,inactive,–
CC(=O)Nc1ccc(S(=O)(=O)N2CCSCC2)cc1,inactive,–
CC[C@@H]1Cc2cc(O)ccc2C2=C1c1ccc(O)cc1C[C@H]2CC,–,25.1 µM (active)
CCOc1ccccc1N(CC(=O)Nc1ccccc1C(=O)OC)S(C)(=O)=O,-1.62% [at 7.66 µM],–
CC(C)NC(=O)N1CCC2(CC1)CCN(C(=O)c1cccn1C)CC2,inactive,–
CC(C)NC(=O)N1CC[C@@]2(CCCN(C(=O)c3cccn3C)C2)C1,inactive,–
CC(=O)Nc1ccn(Cc2c(F)cccc2Cl)n1,inactive,–
O=C(NCCSc1ccccc1)c1ccco1,inactive,–
COc1ccc(N2CCN(CCNC(=O)c3nnc(Cc4c(F)cccc4Cl)o3)CC2)cc1,inactive,–
COC1C[C@@H](O[C@@H]2C(C)C(=O)OC(C)C(C)C(O)C(C)C(=O)[C@@]3(CO3)CC(C)C(OC3OC(C)CC(N(C)C)C3O)C2C)OC(C)[C@@H]1O (stereo partly specified),inactive,–
Cn1cc(-c2nc3cnc(N4CCNCC4)nc3n(CCC#N)c2=O)c2ccccc21,inactive,–
C=C1C(=O)C23C(O)C1CCC2[C@]12COC3(O)C(O)C1C(C)(C)CC[C@H]2O (stereo partly specified),inactive,–
Cc1c(NC(=O)Nc2ccccc2Cl)sc(=S)n1C,inactive,–
